Sampled rows, rich in hits. Any-hit rate of the full collection: about 3.2%.
sPLA2-III inh: Inhibits HGIII-sPLA2 liposome hydrolysis, primary screen; QFRET BODIPY PC-A2 liposome hydrolysis, fluorescence; inhibition, % at 12.2 µM; 0.56% of 370,000 active;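 active = inhibition above mean plus 3 SD of compounds lying within the high and low control bounds, cut at about 19% in these data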
Target sequence (Q9NZ20 whole entry, looked up): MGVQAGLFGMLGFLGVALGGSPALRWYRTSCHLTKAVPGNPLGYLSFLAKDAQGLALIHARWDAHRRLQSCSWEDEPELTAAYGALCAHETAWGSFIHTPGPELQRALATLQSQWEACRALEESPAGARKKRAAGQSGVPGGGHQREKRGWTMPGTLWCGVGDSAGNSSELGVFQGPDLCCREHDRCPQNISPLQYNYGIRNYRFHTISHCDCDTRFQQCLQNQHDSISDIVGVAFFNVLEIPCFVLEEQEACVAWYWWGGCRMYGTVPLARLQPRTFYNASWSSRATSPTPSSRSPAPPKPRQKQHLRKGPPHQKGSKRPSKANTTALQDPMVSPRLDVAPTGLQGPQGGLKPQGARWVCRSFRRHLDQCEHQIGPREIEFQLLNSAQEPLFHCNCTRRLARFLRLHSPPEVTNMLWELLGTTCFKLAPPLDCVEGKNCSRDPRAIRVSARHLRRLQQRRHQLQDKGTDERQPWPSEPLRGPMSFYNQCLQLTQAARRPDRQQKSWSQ
PG9 binder: binds the HIV-1 gp120 antibody PG9. TR-FRET gp120-PG9 antibody binding. inhibition, % at 6.7 µM. 0.43% of 360,000 active; in the data active = inhibition above about 8.5%
MsrA act: activates bovine MsrA enzyme. purified bovine MsrA, absorbance read-out. activation, % at 10.6 µM. 0.3% of 360,000 active. AID 602163; in the data active = activation above about 7.5%
rCAG binder: molecules binding r(CAG) RNA repeats; r(CAG) RNA repeat, TO-PRO-1 dye displacement fluorescence; inhibition, % at 3 µM; 1.3% of 370,000 active;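 active = inhibition above the plate cutoff, the mean of all test compounds on that plate plus 3 SD, cut at about 35% in these data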;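 also: higher means more dye released from RNA so lower well fluorescence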
MsrA inhibitor: bovine MsrA inhibition | AID 651718 | inhibition, % at 15.5 µM | 0.75% of 360,000 active | purified bovine MsrA, absorbance read-out; in the data active = inhibition above about 4.5%
sPLA2 confirm: human GIII-sPLA2 inhibition, confirmation; inhibition, % at 12.2 µM; shares compounds with sPLA2-III inh; 34% of 2,000 active; recombinant hGIII-sPLA2, BODIPY PC-A2 QFRET fluorescence;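 active = mean inhibition across triplicates above the hit cutoff set in the earlier primary screen, cut at about 19% in these data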
535nm interf: optically interferes with 535nm fluorescence in sPLA2 counter-screen | BODIPY FL product fluorescence interference, QFRET | 8.5% of 2,000 active | shares compounds with sPLA2-III inh | inhibition, % at 12.2 µM;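 active = average inhibition above the solvent-only control mean plus 3 SD, cut at about 6% in these data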
BODIPY interf DR: interferes with 535nm fluorescence in dose response counter-screen; 240 tested, under 10 active; AID 743455; shares compounds with sPLA2-III inh; IC50, µM; BODIPY FL product fluorescence interference, cell-free;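 active = IC50 at or below 10 µM; inactive = IC50 above 10 µM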
A number is an active result; 0 = inactive; - = not tested or not shown.

SMILES | sPLA2-III inh | PG9 binder | MsrA act | rCAG binder | MsrA inhibitor | sPLA2 confirm | 535nm interf | others
COC(=O)[C@]12C[C@H](CC(=O)NCc3cccc4ccccc34)C(=O)N(Cc3ccccc3)C1=C[C@H](COCc1ccccc1)O[C@@H]2C | 0 | - | - | 0 | - | - | -
CCOC(=O)C(=O)NNc1ccc(F)cc1 | 21.2 | 0 | 0 | 0 | 0 | 0 | 0
O=C(O)CCN1C(=O)c2ccccc2Sc2ncccc21 | 23 | 0 | 0 | 0 | 0 | 0 | 0
Cc1cc(C(=O)NCC(=O)OCC(=O)N(C(C)C)C(C)C)ccc1[N+](=O)[O-] | 21.3 | 0 | 0 | 0 | 0 | 0 | 0
Cc1ccc(-c2cc(C(=O)N=Nc3c(O)[nH]c4ccccc34)[nH]n2)cc1C | 0 | - | - | 0 | - | - | -
CCCCC1=CC2=C(c3ccco3)C(=O)C(C)(OC(=O)c3ccc(OC)cc3)C(=O)C2=CN1Cc1ccco1 (stereo not given) | - | - | 0 | - | - | - | -
COc1cc(O)c(C(=O)O)c(CCc2ccccc2)c1 | 0 | 0 | 0 | 0 | 0 | - | -
CN1CCC(=NNC(=O)C(=O)NC(C)(C)C)CC1 | 22 | 0 | 0 | 0 | 0 | 0 | 0
O=C(NNC(=S)Nc1cccc(Cl)c1)c1ccccc1OC(F)F | 25 | 0 | 0 | 0 | 0 | 43 | 0 | BODIPY interf DR=0
CCC1(CC)Cc2ccccc2-c2nc(NN)[nH]c(=O)c21 | 0 | 0 | 0 | 0 | 0 | - | -
CC1(C(=O)NS(=O)(=O)c2ccccc2)CCN1C(=O)C1(c2ccc(Cl)cc2)CC1 (stereo not given) | 0 | 0 | 0 | 0 | 0 | - | -
OCCCN1CCC2(CCC(c3ccccc3)CC2)C1 (stereo not given) | 0 | - | - | 0 | - | - | -
COc1ccc(C(=O)c2coc(-c3ccccc3C(=O)O)c2C(=O)O)cc1 | 19 | 0 | 0 | 0 | 0 | 0 | 0
CCc1c(C)nc2c(-c3ccccc3)c[nH]n2c1=O | 24 | 0 | 0 | 0 | 0 | 33 | 0 | BODIPY interf DR=0
Oc1ccccc1N=Nc1nc(-c2ccccc2)c(-c2ccccc2)[nH]1 | 27.7 | 0 | 0 | 0 | 0 | 0 | 15.6
COc1ccc(Br)cc1C=NNC(=O)c1ccncc1 | 0 | - | - | 0 | - | - | -
COc1ccc(/C(C)=N/NC(=S)NCCc2ccccc2)c(O)c1 | 44 | 0 | 0 | 0 | 0 | 0 | 8.2
c1ccc2c(c1)c1c3n2CCNC3CCC1 (stereo not given) | 25.9 | 0 | 0 | 0 | 0 | 29.9 | 0 | BODIPY interf DR=0
CCC[C@H]1[C@@H](NC(=O)NCC)CC[C@@]23CCCN2C(=O)CCC[C@@H]13 | 0 | - | - | - | - | - | -
N=C1C(c2nc3ccccc3[nH]2)=C(O)CN1c1ccccc1 | 22 | 0 | 0 | 0 | 0 | 0 | 0
C/C(=N\N=C1\NC(=O)CC(C(=O)O)S1)c1ccc(F)cc1 (stereo not given) | 0 | 0 | 0 | 0 | 0 | - | -
CN(C)S(=O)(=O)c1cccc(NC(=O)c2ccc(Sc3nncn3C)c([N+](=O)[O-])c2)c1 | 0 | 0 | 0 | 0 | 0 | - | -
Cn1cnc([N+](=O)[O-])c1S(=O)(=O)c1cccc(Cl)c1 | 0 | 0 | 0 | 0 | 0 | - | -
COCCn1cnc2c(c1=O)c1nc3ccccc3nc1n2/N=C/c1ccco1 | 19 | 0 | 0 | 0 | 0 | 0 | 0
CCCCN(C)S(=O)(=O)c1c(C)[nH]c(=O)[nH]c1=O | 19.4 | 0 | 0 | 0 | 0 | 0 | 0
SMILES | sPLA2-III inh | PG9 binder | MsrA act | rCAG binder | MsrA inhibitor | sPLA2 confirm | 535nm interf | others
COC(=O)c1c(C)[nH]c(C)c1-c1cccc([N+](=O)[O-])c1 | 0 | 0 | 0 | 0 | 0 | - | -
N#Cc1c(N(CCO)CCO)nc(N)c2c(N)nc3c(c12)CC(=O)N3Cc1cccs1 | - | - | 0 | - | - | - | -
Cc1ccc(C)c(OCCCCN2CCCCC2)c1 | 20.6 | 0 | 0 | 0 | 0 | 0 | 0
COc1ccc(/C=C2\CC3(OC(=O)C4CCCC4)CCCN2C3)cc1 (stereo not given) | 0 | - | - | 0 | - | - | -
CC(C)(CCC(=S)N1CCOCC1)C1CCCCC1 | 19.4 | 0 | 0 | 0 | 0 | 0 | 0
COc1cccc2cc(C(=O)C3=C(O)C(=O)N(CCN4CCOCC4)C3c3ccc(Cl)cc3)oc12 (stereo not given) | 0 | 0 | 0 | 0 | 0 | - | -
CC1(C(=O)NS(=O)(=O)c2ccc(F)cc2F)CCN1C(=O)Cc1ccccc1 (stereo not given) | 0 | 0 | 0 | 0 | 0 | - | -
CCC(C)c1ccccc1OCCOCCN1CCCC1 (stereo not given) | 20 | 0 | 0 | 0 | 0 | 0 | 0
Nc1ccc(N2CCN(c3cccc(Cl)c3)CC2)cc1 | 22.8 | 0 | 0 | 0 | 0 | 0 | 0
COc1cccc(C(=O)NCCCNC(=O)c2ccco2)c1 | 22 | 0 | 0 | 0 | 0 | 0 | 0
COCCn1c(SCC(=O)Nc2cc(C)nn2-c2ccccc2)nnc1-c1ccncc1 | 20.4 | 0 | 0 | 0 | 0 | 0 | 0
O=C(OCC(=O)C12CC3CC(CC(C3)C1)C2)c1ccccc1O | 19 | 0 | 0 | 0 | 0 | 0 | 0
O=C(c1ccc2c(=O)n(Cc3ccc(Cl)cc3)c(=S)[nH]c2c1)N1CCCC1 | 0 | 0 | 0 | 0 | 0 | - | -
COc1ccc(-c2n[nH]c(=S)nc2-c2ccc(OC)cc2)cc1 | 19 | 0 | 0 | 0 | 0 | 26 | 0
COc1ccc(N=Nc2nc(-c3ccccc3)c(-c3ccccc3)[nH]2)cc1 | 27.7 | 0 | 0 | 0 | 0 | 30.1 | 0 | BODIPY interf DR=0
O=C(OCc1cn(Cc2ccc(F)c(F)c2)nn1)N1CCOCC1 | 19.4 | - | - | 0 | - | 0 | 0
CCOC(=O)C1C(c2ccc(C)o2)NC(=O)NC1(O)C(F)(F)F (stereo not given) | 19.6 | 0 | 0 | 0 | 0 | 0 | 0
Cc1nc2ccc(S(=O)(=O)Nc3cccc(-c4nc5cccnc5s4)c3)cc2s1 | 0 | 0 | 0 | 0 | 0 | - | -
O=C1CCCN1c1nccs1 | 19.6 | 0 | 0 | 0 | 0 | 0 | 0
COc1ccc(N/N=C/c2c(C(=O)O)ccc3ccccc23)cc1 | 19.3 | 0 | 0 | 0 | 0 | 0 | 0
S=C(NCC1CCCCC1)Nc1cccnc1 | 23 | 0 | 0 | 0 | 0 | 0 | 0
CC(C)C[C@H]1COc2cc(Br)ccc2S(=O)(=O)N1Cc1cn(Cc2ccc(C(F)(F)F)cc2)nn1 | 0 | - | - | 0 | - | - | -
COC(=O)C1CN(C2CCCC2)CCS(=O)(=O)N1Cc1ccc(F)cc1 (stereo not given) | 0 | - | - | 0 | - | - | -
O=C(COc1ccc(Cl)cc1)c1ccc(O)cc1O | 0 | 0 | 0 | 0 | 0 | - | -
O=C(O)CSc1nc(-c2cccs2)cc(C(F)(F)F)n1 | 0 | 0 | 0 | 0 | 0 | - | -
SMILES | sPLA2-III inh | PG9 binder | MsrA act | rCAG binder | MsrA inhibitor | sPLA2 confirm | 535nm interf | others
C=CCN(C)C(C#Cc1ccccc1)c1ccccc1C(F)(F)F (stereo not given) | 0 | - | - | - | - | - | -
CCOC(=O)CC[C@@H]1CC[C@]2(CCCN(C(=O)C3CCCC3)C2)O1 | 0 | - | - | 0 | - | - | -
CC(=O)c1ccc(Nc2nc(C(N)C(C)C)cs2)cc1 (stereo not given) | 0 | 0 | 0 | 0 | 0 | - | -
O=C(CSc1nc2ccccc2nc1SCC(=O)N1CCOCC1)N1CCOCC1 | 0 | 0 | 0 | 0 | 0 | - | -
C=CCN1C(=O)[C@H](CC(=O)N2CCN(C(=O)c3ccco3)CC2)[C@@]2(C(=O)OCC)CCCC=C12 | 0 | - | - | 0 | - | - | -
CC1(C(=O)NS(=O)(=O)c2ccc(Cl)cc2)CCN1C(=O)CCc1ccccc1 (stereo not given) | 0 | 0 | 0 | 0 | 0 | - | -
COCCNC(=S)N/N=C(\C)c1ccccc1O | 43 | 0 | 0 | 0 | 0 | 22 | 0
